According to the supplement of paper PMC10981050:
“And” between values parts separate entries of the source, which are not always exact repeats. Equal values may be shown once. Where a name gives a salt, the structure may show the parent alone.

Assays:
Assay in all cases: cell viability relative to vehicle control; higher = less cytotoxic
[1] = system: MARIMO; conditions: 10 µM
In short: (§1)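 After removal of identity-inconsistent compounds, the Selleck bioactive, kinase and epigenetic probe libraries were screened on CRISPR-edited mutant clones and isogenic wild-type clones of four leukaemia lines. Plates were 384-well, each well holding 2000 cells in 50 µL medium and receiving a single 10 µM acoustically dispensed dose. CellTiter-Glo luminescence was read 48 h later, after the supernatant was taken off. Genedata Screener was used to express viability as percent of the on-plate vehicle control.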

[2] = system: MOLM14; conditions: 10 µM
In short: as §1

[3] = system: OCI-AML2; conditions: 10 µM
In short: as §1

[4] = system: K562; conditions: 10 µM; SRSF2 genotype: SRSF2 wt/wt
In short: as §1

SMILES: COc1cc2ncnc(Nc3ccc(F)c(Cl)c3)c2cc1OCCCN1CCOCC1 [Gefitinib (ZD1839)]
- cell viability ([1]; SRSF2 genotype: SRSF2 P95H/wt): 63.4%
- cell viability ([1]; SRSF2 genotype: SRSF2 wt/wt): 63.1%
- cell viability ([2]; SRSF2 genotype: SRSF2 P95H/wt): 39.7%
- cell viability ([2]; SRSF2 genotype: SRSF2 wt/wt): 45.2%
- cell viability ([3]; SRSF2 genotype: P95H/wt): 53.4%
- cell viability ([3]; SRSF2 genotype: wt/wt): 50.9%

SMILES: O=C(/C=C/c1ccc(O)c(O)c1/C=C/c1ccc(O)c(O)c1)O[C@H](Cc1ccc(O)c(O)c1)C(=O)O [Salvianolic acid A]
- cell viability [4]: 70.5%
- cell viability ([1]; SRSF2 genotype: SRSF2 P95H/wt): 86.4%
- cell viability ([1]; SRSF2 genotype: SRSF2 wt/wt): 94.7%
- cell viability ([2]; SRSF2 genotype: SRSF2 P95H/wt): 73.7%
- cell viability ([2]; SRSF2 genotype: SRSF2 wt/wt): 62.1%
- cell viability ([3]; SRSF2 genotype: P95H/wt): 98.2%
- cell viability ([3]; SRSF2 genotype: wt/wt): 95%

SMILES: COc1cc([C@@H]2c3cc4c(cc3[C@@H](O[C@@H]3O[C@@H]5CO[C@@H](C)O[C@H]5[C@H](O)[C@H]3O)[C@H]3COC(=O)[C@H]23)OCO4)cc(OC)c1O [Etoposide (VP-16)]
- cell viability [4]: 82%
- cell viability ([1]; SRSF2 genotype: SRSF2 P95H/wt): 7.2%
- cell viability ([1]; SRSF2 genotype: SRSF2 wt/wt): 6.84%
- cell viability ([2]; SRSF2 genotype: SRSF2 P95H/wt): 15.3%
- cell viability ([2]; SRSF2 genotype: SRSF2 wt/wt): 4.31%
- cell viability ([3]; SRSF2 genotype: P95H/wt): 13%
- cell viability ([3]; SRSF2 genotype: wt/wt): 14.8%

SMILES: C[C@@H]1CCN(C(=O)CC#N)C[C@@H]1N(C)c1ncnc2[nH]ccc12
- cell viability [4]: 99.6% and 112%
- cell viability ([1]; SRSF2 genotype: SRSF2 P95H/wt): 97.6% and 104%
- cell viability ([1]; SRSF2 genotype: SRSF2 wt/wt): 99.8% and 112%
- cell viability ([2]; SRSF2 genotype: SRSF2 P95H/wt): 85.3% and 95.7%
- cell viability ([2]; SRSF2 genotype: SRSF2 wt/wt): 104%
- cell viability ([3]; SRSF2 genotype: P95H/wt): 96.5% and 99.1%
- cell viability ([3]; SRSF2 genotype: wt/wt): 93.8% and 101%

SMILES: O=C(NC1CCNCC1)c1n[nH]cc1NC(=O)c1c(Cl)cccc1Cl
- cell viability [4]: 26.4% and 27.1%
- cell viability ([1]; SRSF2 genotype: SRSF2 P95H/wt): 13.2% and 15.4%
- cell viability ([1]; SRSF2 genotype: SRSF2 wt/wt): 6.7% and 6.57%
- cell viability ([2]; SRSF2 genotype: SRSF2 P95H/wt): 3.09% and 4.11%
- cell viability ([2]; SRSF2 genotype: SRSF2 wt/wt): 0.56% and 0.84%
- cell viability ([3]; SRSF2 genotype: P95H/wt): 5.65% and 5.71%
- cell viability ([3]; SRSF2 genotype: wt/wt): 17.9% and 18%

SMILES: Cc1coc2c1C(=O)C(=O)c1c-2ccc2c1CCCC2(C)C [Tanshinone IIA (Tanshinone B)]
- cell viability [4]: 52.2%
- cell viability ([1]; SRSF2 genotype: SRSF2 P95H/wt): 98.2%
- cell viability ([1]; SRSF2 genotype: SRSF2 wt/wt): 89%
- cell viability ([2]; SRSF2 genotype: SRSF2 P95H/wt): 88.8%
- cell viability ([2]; SRSF2 genotype: SRSF2 wt/wt): 79.7%
- cell viability ([3]; SRSF2 genotype: P95H/wt): 84.1%
- cell viability ([3]; SRSF2 genotype: wt/wt): 83.3%

SMILES: CC(Nc1nc(N2CCCC2)nc2ccccc12)c1ccccc1 (stereo unspecified) [Importazole]
- cell viability [4]: 29.2%
- cell viability ([1]; SRSF2 genotype: SRSF2 P95H/wt): 46.3%
- cell viability ([1]; SRSF2 genotype: SRSF2 wt/wt): 64.7%
- cell viability ([2]; SRSF2 genotype: SRSF2 P95H/wt): 51.2%
- cell viability ([2]; SRSF2 genotype: SRSF2 wt/wt): 48.2%
- cell viability ([3]; SRSF2 genotype: P95H/wt): 51.8%
- cell viability ([3]; SRSF2 genotype: wt/wt): 58.2%

SMILES: CCn1cc(C(=O)O)c(=O)c2c(N)c(F)c(NC3CCCCC3)cc21
- cell viability [4]: 80.6%
- cell viability ([1]; SRSF2 genotype: SRSF2 P95H/wt): 94.2%
- cell viability ([1]; SRSF2 genotype: SRSF2 wt/wt): 125%
- cell viability ([2]; SRSF2 genotype: SRSF2 P95H/wt): 106%
- cell viability ([2]; SRSF2 genotype: SRSF2 wt/wt): 117%
- cell viability ([3]; SRSF2 genotype: P95H/wt): 120%
- cell viability ([3]; SRSF2 genotype: wt/wt): 136%

SMILES: O=C(Cc1cccc(OC(F)(F)F)c1)Nc1ccc(CCCCc2nnc(NC(=O)Cc3ccccn3)s2)nn1
- cell viability [4]: 58.5%
- cell viability ([1]; SRSF2 genotype: SRSF2 P95H/wt): 23.7%
- cell viability ([1]; SRSF2 genotype: SRSF2 wt/wt): 21.2%
- cell viability ([2]; SRSF2 genotype: SRSF2 P95H/wt): 44.3%
- cell viability ([2]; SRSF2 genotype: SRSF2 wt/wt): 53.4%
- cell viability ([3]; SRSF2 genotype: P95H/wt): 20.1%
- cell viability ([3]; SRSF2 genotype: wt/wt): 24.8%

SMILES: Cc1cc(N2C[C@@H](C)N[C@@H](C)C2)ncc1-c1ccc(-c2nc3c(ccn3C)c(=O)[nH]2)cc1
- cell viability [4]: 59%
- cell viability ([1]; SRSF2 genotype: SRSF2 P95H/wt): 79.6%
- cell viability ([1]; SRSF2 genotype: SRSF2 wt/wt): 76.4%
- cell viability ([2]; SRSF2 genotype: SRSF2 P95H/wt): 0.95%
- cell viability ([2]; SRSF2 genotype: SRSF2 wt/wt): 1.53%
- cell viability ([3]; SRSF2 genotype: P95H/wt): 5.67%
- cell viability ([3]; SRSF2 genotype: wt/wt): 3.85%

SMILES: CC(=O)Oc1cc(C)c(OC(C)=O)c2ccccc12 [Menadiol Diacetate]
- cell viability [4]: 95.2%
- cell viability ([1]; SRSF2 genotype: SRSF2 P95H/wt): 49.6%
- cell viability ([1]; SRSF2 genotype: SRSF2 wt/wt): 53.5%
- cell viability ([2]; SRSF2 genotype: SRSF2 P95H/wt): 15.3%
- cell viability ([2]; SRSF2 genotype: SRSF2 wt/wt): 7.05%
- cell viability ([3]; SRSF2 genotype: P95H/wt): 5.63%
- cell viability ([3]; SRSF2 genotype: wt/wt): 11.2%

SMILES: O=C(O[C@@H]1Cc2c(O)cc(O)cc2O[C@H]1c1cc(O)c(O)c(O)c1)c1cc(O)c(O)c(O)c1 [Gallocatechin gallate]
- cell viability [4]: 71%
- cell viability ([1]; SRSF2 genotype: SRSF2 P95H/wt): 91.1%
- cell viability ([1]; SRSF2 genotype: SRSF2 wt/wt): 91.7%
- cell viability ([2]; SRSF2 genotype: SRSF2 P95H/wt): 77.3%
- cell viability ([2]; SRSF2 genotype: SRSF2 wt/wt): 67.3%
- cell viability ([3]; SRSF2 genotype: P95H/wt): 94.1%
- cell viability ([3]; SRSF2 genotype: wt/wt): 87.8%

SMILES: COc1cc2/c(=N/c3ccc(Br)cc3F)nc[nH]c2cc1OCC1CCN(C)CC1 [Vandetanib (ZD6474)]
- cell viability [4]: 41%
- cell viability ([1]; SRSF2 genotype: SRSF2 P95H/wt): 83%
- cell viability ([1]; SRSF2 genotype: SRSF2 wt/wt): 97.2%
- cell viability ([2]; SRSF2 genotype: SRSF2 P95H/wt): 57.6%
- cell viability ([2]; SRSF2 genotype: SRSF2 wt/wt): 68.6%
- cell viability ([3]; SRSF2 genotype: P95H/wt): 77.3%
- cell viability ([3]; SRSF2 genotype: wt/wt): 75.4%

SMILES: CCS(=O)(=O)N1CCN(c2ccc(Nc3ncc(C(N)=O)c(NC4CC4)n3)cc2)CC1
- cell viability [4]: 63.2%
- cell viability ([1]; SRSF2 genotype: SRSF2 P95H/wt): 65.2%
- cell viability ([1]; SRSF2 genotype: SRSF2 wt/wt): 63.1%
- cell viability ([2]; SRSF2 genotype: SRSF2 P95H/wt): 7.8%
- cell viability ([2]; SRSF2 genotype: SRSF2 wt/wt): 8.15%
- cell viability ([3]; SRSF2 genotype: P95H/wt): 12.1%
- cell viability ([3]; SRSF2 genotype: wt/wt): 15.5%

SMILES: NC(CO)C(=O)NNCc1ccc(O)c(O)c1O (stereo unspecified) [Benserazide HCl]
- cell viability [4]: 80.2%
- cell viability ([1]; SRSF2 genotype: SRSF2 P95H/wt): 103%
- cell viability ([1]; SRSF2 genotype: SRSF2 wt/wt): 95.5%
- cell viability ([2]; SRSF2 genotype: SRSF2 P95H/wt): 85.3%
- cell viability ([2]; SRSF2 genotype: SRSF2 wt/wt): 71.6%
- cell viability ([3]; SRSF2 genotype: P95H/wt): 94.2%
- cell viability ([3]; SRSF2 genotype: wt/wt): 99.5%

SMILES: CCNC(=O)C#Cc1ccc2c(C(=Nc3ccc(CN(C)C)cc3)c3ccccc3)c(O)[nH]c2c1
- cell viability [4]: 53.4%
- cell viability ([1]; SRSF2 genotype: SRSF2 P95H/wt): 26.7%
- cell viability ([1]; SRSF2 genotype: SRSF2 wt/wt): 25.1%
- cell viability ([2]; SRSF2 genotype: SRSF2 P95H/wt): 4.97%
- cell viability ([2]; SRSF2 genotype: SRSF2 wt/wt): 7.91%
- cell viability ([3]; SRSF2 genotype: P95H/wt): 11.9%
- cell viability ([3]; SRSF2 genotype: wt/wt): 17.2%
